For this assay, the target named is Histone H4 (UniProt P62805). Kind of assay: cross-link between two proteins; cross-linking mass spectrometry.

ADP/ATP translocase 3, P12236: the “listed as a hit” value is listed as “yes”.

(Values after paper PMC9174471.)
